The target in test [1] is Cytochrome P450 2C19 (Homo sapiens) (UniProt P33261). Description: Cytochrome P450 Family 2 Subfamily C Member 19 (CYP2C19) small molecule antagonists: luciferase reporter qHTS assay (AID 1671197). Further: nearly all actives have a fitted effect of over 65% in size. On activity change, negative = inhibition: series mostly up to about 120 µM. A digest of the protocol:
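P450-Glo CYP2C19 system: enzyme-substrate mix with compound 10 min at room temperature, then NADPH regeneration solution, 1 h at 37C. Proluciferin-to-luciferin conversion detected by luminescence after 20 min with detection reagent; ketoconazole as positive control.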

Test [2] concerns the target Cytochrome P450 2C9 (Homo sapiens) (UniProt P11712). Description: Cytochrome P450 Family 2 Subfamily C Member 9 (CYP2C9) small molecule antagonists: luciferase reporter qHTS assay (AID 1671198). Further: nearly all actives have a fitted effect of over 50% in size. On activity change, negative = inhibition: series mostly up to about 120 µM. The gist of the method:
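Enzyme-substrate mix preincubated with compound 10 min at room temperature; reaction started with NADPH regeneration solution, 1 h 37C. Luminescent luciferin product read after 20 min detection reagent.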

Test [3] deals with Cytochrome P450 1A2 (Homo sapiens) (UniProt P05177). The experiment in a line: Cytochrome P450 Family 1 Subfamily A Member 2 (CYP1A2) small molecule antagonists: luciferase reporter qHTS assay (AID 1671199). Further: nearly all actives have a fitted effect of over 50% in size. On activity change, negative = inhibition: series mostly up to about 120 µM. A digest of the protocol:
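Room-temperature CYP1A2 reaction with proluciferin substrate: compounds added from DMSO, 10 min preincubation, NADPH regeneration for 1 h. Luciferin detection reagent then added; luminescence recorded as RLU.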

The target in test [4] is Cytochrome P450 3A4 (Homo sapiens) (UniProt P08684). Description: Cytochrome P450 Family 3 Subfamily A Member 4 (CYP3A4) small molecule antagonists: luciferase reporter qHTS assay (AID 1671201). Further: nearly all actives have a fitted effect of over 50% in size. On activity change, negative = inhibition: series mostly up to about 120 µM. The gist of the method: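 Proluciferin-to-luciferin conversion by CYP3A4, NADPH-regenerated, 1 h RT; luminescence read as RLU. Ketoconazole as control.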
The target in test [5] is Voltage-gated inwardly rectifying potassium channel KCNH2 (Homo sapiens) (UniProt Q12809). The experiment in a line: Human Ether-a-go-go-Related Gene (hERG) channel small molecule antagonists: fluorescence cell-based qHTS assay (AID 1671200). Further: nearly all actives have a fitted effect of over 50% in size.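 On activity change, negative = inhibition: hERG-expressing U2OS cells given a thallium stimulus after FluxOR II dye loading; series mostly up to about 77 µM.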 A digest of the protocol: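 Kinetic two-minute fluorescence traces, sampled at 1 s, were collected following thallium stimulus of U2OS cells (1000 per well) that had been cultured overnight at 37 C and loaded with FluxOR II.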

Where “and” joins values, the source holds several entries; their conditions need not be identical. Equal values may be shown once. Inconclusive results are not listed. Unmarked numbers belong to inactive results. Calls of active or inactive are those of the source. The call rests on the fitted dose curve; in most records, active means well fitted curve in the direction sought with a large enough effect in the repeat runs; inconclusive means weak or mixed curves; inactive means no such curve, though single readings can be large; an effect the other way counts as inactive or inconclusive.
On the % scale 0 is the no-effect control and ±100 the full control effect; potency means the concentration at half of the fitted maximal effect.

Cytochrome P450 2C9 (Homo sapiens), sequence (P11712 whole entry, looked up): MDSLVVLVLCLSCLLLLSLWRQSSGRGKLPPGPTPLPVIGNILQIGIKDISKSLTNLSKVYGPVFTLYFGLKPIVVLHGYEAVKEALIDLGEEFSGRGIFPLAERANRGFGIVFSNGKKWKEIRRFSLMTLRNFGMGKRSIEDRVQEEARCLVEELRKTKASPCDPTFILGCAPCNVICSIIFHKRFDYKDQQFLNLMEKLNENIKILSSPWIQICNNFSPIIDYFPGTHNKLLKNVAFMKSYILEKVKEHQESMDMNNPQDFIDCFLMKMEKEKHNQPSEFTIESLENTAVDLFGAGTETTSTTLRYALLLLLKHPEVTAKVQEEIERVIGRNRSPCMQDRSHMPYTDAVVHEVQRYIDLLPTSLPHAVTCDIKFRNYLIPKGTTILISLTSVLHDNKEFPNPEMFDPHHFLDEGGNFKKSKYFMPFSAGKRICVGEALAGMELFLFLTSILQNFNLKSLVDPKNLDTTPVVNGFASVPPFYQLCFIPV
Voltage-gated inwardly rectifying potassium channel KCNH2 (Homo sapiens), sequence (Q12809 whole entry, looked up): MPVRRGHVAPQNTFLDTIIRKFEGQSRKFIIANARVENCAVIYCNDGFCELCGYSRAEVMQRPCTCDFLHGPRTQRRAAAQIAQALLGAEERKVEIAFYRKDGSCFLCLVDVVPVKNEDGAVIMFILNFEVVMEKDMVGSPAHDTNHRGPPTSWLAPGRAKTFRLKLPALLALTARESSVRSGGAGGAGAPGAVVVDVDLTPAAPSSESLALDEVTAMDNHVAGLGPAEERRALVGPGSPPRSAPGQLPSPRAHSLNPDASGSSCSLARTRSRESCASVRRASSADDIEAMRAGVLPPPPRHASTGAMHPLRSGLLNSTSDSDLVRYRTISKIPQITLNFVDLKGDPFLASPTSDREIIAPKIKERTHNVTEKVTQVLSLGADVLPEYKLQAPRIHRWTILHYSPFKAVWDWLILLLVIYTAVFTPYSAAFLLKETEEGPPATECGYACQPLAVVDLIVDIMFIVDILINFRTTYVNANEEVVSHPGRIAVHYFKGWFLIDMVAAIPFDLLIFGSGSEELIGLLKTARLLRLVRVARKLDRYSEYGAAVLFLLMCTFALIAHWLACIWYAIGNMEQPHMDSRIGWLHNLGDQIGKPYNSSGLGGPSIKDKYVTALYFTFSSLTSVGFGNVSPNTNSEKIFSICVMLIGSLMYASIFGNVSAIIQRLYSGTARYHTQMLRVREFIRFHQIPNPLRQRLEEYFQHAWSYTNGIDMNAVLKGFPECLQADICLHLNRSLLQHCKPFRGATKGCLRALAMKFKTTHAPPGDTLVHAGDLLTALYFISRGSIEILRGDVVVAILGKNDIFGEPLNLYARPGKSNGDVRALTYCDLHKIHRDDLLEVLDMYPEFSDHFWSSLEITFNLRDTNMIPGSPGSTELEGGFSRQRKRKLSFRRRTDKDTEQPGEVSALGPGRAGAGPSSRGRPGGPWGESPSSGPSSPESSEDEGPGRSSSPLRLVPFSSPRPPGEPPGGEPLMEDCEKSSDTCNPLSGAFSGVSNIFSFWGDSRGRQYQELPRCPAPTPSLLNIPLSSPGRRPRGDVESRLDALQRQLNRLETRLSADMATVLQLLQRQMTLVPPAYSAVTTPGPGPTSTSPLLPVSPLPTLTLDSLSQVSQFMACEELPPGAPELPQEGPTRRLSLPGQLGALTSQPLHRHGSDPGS
Cytochrome P450 2C19 (Homo sapiens), sequence (P33261 whole entry, looked up): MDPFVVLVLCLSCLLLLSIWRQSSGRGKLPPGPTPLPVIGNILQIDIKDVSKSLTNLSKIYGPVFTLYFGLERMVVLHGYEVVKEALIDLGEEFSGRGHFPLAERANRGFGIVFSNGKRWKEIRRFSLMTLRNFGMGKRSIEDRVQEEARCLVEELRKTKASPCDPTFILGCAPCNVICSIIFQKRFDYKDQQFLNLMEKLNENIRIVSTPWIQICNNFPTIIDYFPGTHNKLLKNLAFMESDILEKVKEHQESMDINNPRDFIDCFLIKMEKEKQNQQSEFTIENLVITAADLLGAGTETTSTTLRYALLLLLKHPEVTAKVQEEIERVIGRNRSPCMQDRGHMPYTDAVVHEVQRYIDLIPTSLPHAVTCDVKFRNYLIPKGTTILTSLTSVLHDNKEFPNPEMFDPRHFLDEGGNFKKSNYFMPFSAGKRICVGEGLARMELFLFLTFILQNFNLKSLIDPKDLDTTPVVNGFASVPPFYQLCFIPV
Cytochrome P450 3A4 (Homo sapiens), sequence (P08684 whole entry, looked up): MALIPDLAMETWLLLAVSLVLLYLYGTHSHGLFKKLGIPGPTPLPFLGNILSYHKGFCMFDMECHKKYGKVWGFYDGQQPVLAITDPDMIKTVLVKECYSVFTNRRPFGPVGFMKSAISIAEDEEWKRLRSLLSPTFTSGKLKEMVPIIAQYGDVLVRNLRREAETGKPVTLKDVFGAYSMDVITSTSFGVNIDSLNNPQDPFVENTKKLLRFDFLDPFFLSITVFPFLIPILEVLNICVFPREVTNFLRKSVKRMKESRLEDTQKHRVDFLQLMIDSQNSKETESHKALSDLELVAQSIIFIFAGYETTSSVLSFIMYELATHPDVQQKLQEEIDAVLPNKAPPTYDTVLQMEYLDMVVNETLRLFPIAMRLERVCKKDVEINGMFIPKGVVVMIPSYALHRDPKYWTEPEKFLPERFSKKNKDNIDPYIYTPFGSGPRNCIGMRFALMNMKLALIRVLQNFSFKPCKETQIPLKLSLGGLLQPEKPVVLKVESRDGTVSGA
Cytochrome P450 1A2 (Homo sapiens), sequence (P05177 whole entry, looked up): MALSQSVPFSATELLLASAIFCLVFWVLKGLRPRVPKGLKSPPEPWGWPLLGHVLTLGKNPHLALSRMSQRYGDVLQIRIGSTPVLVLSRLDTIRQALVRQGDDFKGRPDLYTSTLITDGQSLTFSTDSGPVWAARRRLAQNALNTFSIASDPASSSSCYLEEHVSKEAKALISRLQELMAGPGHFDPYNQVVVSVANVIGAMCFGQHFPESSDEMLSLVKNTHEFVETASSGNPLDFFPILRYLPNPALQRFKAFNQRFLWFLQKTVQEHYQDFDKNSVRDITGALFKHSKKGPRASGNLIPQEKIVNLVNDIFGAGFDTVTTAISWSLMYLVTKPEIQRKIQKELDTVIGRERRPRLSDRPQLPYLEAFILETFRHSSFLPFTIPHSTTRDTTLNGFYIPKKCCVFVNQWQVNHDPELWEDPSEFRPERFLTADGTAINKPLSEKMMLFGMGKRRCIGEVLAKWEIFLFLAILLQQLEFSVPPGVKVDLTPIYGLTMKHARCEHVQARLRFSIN

For `Cc1cc(C(C)(C)C)cc(C)c1CC1=NCCN1`, the Potency result in test [1], in test [2], in test [3] and in test [4] was “inactive” throughout.
As for `CN1CCCCC1CCN1c2ccccc2Sc2ccc(S(C)=O)cc21` (stereo not drawn), the Potency result in test [1], in test [2], in test [3] and in test [4] was “inactive” in each case.
For the compound `O=C(/C=C/c1ccccc1)OC/C=C/c1ccccc1`, the Potency is 35.6 µM (active) in test [1], 31.7 µM (active) in test [2] and 28.3 µM (active) in test [3]. The Potency result in test [4] was “inactive”.
For `Nc1ccc(Oc2ccc(Cl)cc2)cc1` the same measures were 2.47 µM (active), 12.4 µM (active), 34.8 µM (active) and 17.5 µM (active).
Turning to `COC(=O)C1=C(C)NC(C)=C(C(=O)OCCN2CCN(C(c3ccccc3)c3ccccc3)CC2)C1c1cccc([N+](=O)[O-])c1` (stereo not drawn), the figures for the Potency in test [1], in test [2] and in test [5] were 2.45 µM (active), 0.692 µM (active) and 5.35 µM (active), respectively. The Potency result in test [3] and in test [4] was “inactive” throughout.
As for `CC1(C)[C@@H](O)CC[C@]2(C)[C@H]3C(=O)C=C4[C@@H]5C[C@@](C)(C(=O)O)CC[C@]5(C)CC[C@@]4(C)[C@]3(C)CC[C@@H]12`, the Potency entry in test [1], in test [2], in test [3] and in test [4] was “inactive” each time.
Turning to `COc1cc2nc(N3CCN(C(=O)c4ccco4)CC3)nc(N)c2cc1OC`, the activity change, negative = inhibition is 16.3% [at 23.6 µM] in test [1]; 1.12% [at 23.6 µM] in test [2]; 1.24% [at 23.6 µM] in test [3]; -1.36% [at 15.8 µM] in test [5]; 135% [at 23.6 µM] in test [4].
Take `Fc1ccc(C(c2ccc(F)cc2)N2CCNCC2)cc1`: the Potency result in test [1], in test [2], in test [3] and in test [4] was “inactive” each time.
With `Cc1c(C)c([N+](=O)[O-])c(C(C)(C)C)c([N+](=O)[O-])c1C`, the Potency in test [1] is 28.3 µM (active); in test [2], 35.6 µM (active); in test [3] it was 20 µM (active). Also, the Potency result in test [4] was “inactive”.
Regarding `CC(C)OC(=O)C(O)(CC(=O)O)CC(=O)O`, the Potency in test [1] and in test [2] was 35.6 µM (active) each time. Besides, the Potency result in test [5] and in test [4] was “inactive” throughout.
With `CC(=O)[C@H]1CC[C@H]2[C@@H]3CCC4=CC(=O)CC[C@]4(C)[C@H]3CC[C@]12C`, the Potency in test [1] is 3.54 µM (active) and 3.99 µM (active); in test [2], 22.3 µM (active) and 25.2 µM (active); in test [3], 31.7 µM (active). Besides, the Potency result in test [4] is “inactive”.
`C=CC(C)(CCC=C(C)C)OC=O` (stereo not drawn): the Potency is 20 µM (active) in test [1], 35.6 µM (active) in test [2] and 31.7 µM (active) in test [4]. Also, the Potency entry in test [5] is “inactive”.
In the case of `O=C(O)c1ccc2cc(C(=O)O)ccc2c1`, the Potency in test [1] is 32 µM (active). The Potency entry in test [2], in test [3], in test [5] and in test [4] was “inactive” throughout.
Consider `Clc1nnc(Cl)c2ccccc12`, for which the Potency result in test [1], in test [2], in test [5] and in test [4] was “inactive” in each case. Further, the Potency in test [3] is 11.2 µM (active).
As to `C/C=C/C=C/COC(=O)C(C)C`, the Potency in test [1] was 79.6 µM (active); in test [2], 63.3 µM (active); in test [3], 35.6 µM (active); in test [4], 28.3 µM (active). Besides, the Potency entry in test [5] was “inactive”.
For `CC(C)=CCNc1ncnc2c1ncn2[C@@H]1O[C@H](CO)[C@@H](O)[C@H]1O` the same measures were “inactive”, “inactive”, “inactive”, “inactive” and “inactive”.
Consider `COc1cc(/C=C/c2ccccc2)oc(=O)c1`, for which the Potency was 10.4 µM (active) in test [1], 32.8 µM (active) in test [2], 2.93 µM (active) in test [3] and 26.1 µM (active) in test [4]. Further, the Potency result in test [5] is “inactive”.
For the compound `CC(C)CCOC(=O)/C=C/c1ccccc1`, the figures for the Potency in test [1], in test [2] and in test [3] were 63.5 µM (active), 40.1 µM (active) and 22.5 µM (active), respectively. Besides, the Potency result in test [4] is “inactive”.
Turning to `Cc1ccc(O)c(O)c1`, the Potency result in test [1], in test [2] and in test [5] was “inactive” in each case.
As for `Cc1ccc(-c2ccccc2)cc1`, the Potency entry in test [1], in test [2], in test [3] and in test [4] was “inactive” throughout.
On to `C[Si](Cl)(c1ccccc1)c1ccccc1`, for which the results for the Potency in test [1] and in test [2] were 1.95 µM (active) and 4.37 µM (active), respectively. Further, in test [5], the Potency entry was “inactive”.
With `OCC(F)(F)F`, in test [1], the Potency was 74.8 µM (active). The Potency result in test [2], in test [3], in test [5] and in test [4] was “inactive” each time.
As for `CN(C)CCN1CCN(c2cccc(Cl)c2)C1=O`, the Potency result in test [1], in test [2], in test [5] and in test [4] was “inactive” in each case.
On to `O=C(O)CCN(C1(C(=O)NO)CCCC1)S(=O)(=O)c1ccc(Oc2ccc(F)cc2)cc1`, for which the Potency entry in test [1], in test [2], in test [3], in test [5] and in test [4] was “inactive” throughout.
As to `O=c1c(O)c(-c2ccc(O)cc2O)oc2cc(O)cc(O)c12`, the Potency entry in test [1], in test [5] and in test [4] was “inactive” each time. Also, in test [2], the Potency is 21.1 µM (active).
Consider `Nc1nc2c(ncn2COCCO)c(=O)[nH]1`, for which the Potency result in test [1], in test [2], in test [3] and in test [4] was “inactive” throughout.
`c1ccsc1`: the Potency entry in test [1], in test [2], in test [3], in test [5] and in test [4] was “inactive” each time.
In the case of `O=C(O)c1cc(N=Nc2ccc([N+](=O)[O-])cc2)ccc1O`, the results for the Potency in test [1] and in test [2] were 39.2 µM (active) and 34.9 µM (active), respectively. In test [5], the Potency entry was “inactive”.
With `CCOC(=O)c1ccc(C2CCC(NC[C@H](O)COc3ccc(O)c(NS(C)(=O)=O)c3)CC2)cc1` (stereo partly drawn), the values for the Potency in test [1] and in test [2] were 32.8 µM (active) and 5.84 µM (active), respectively. Moreover, the Potency result in test [3] and in test [4] was “inactive” throughout.

These data come from PubChem BioAssay (Tox21).
